Measurements from PubChem BioAssay (NCATS).
Results filed as inconclusive are left out. Calls of active or inactive are those of the source. Unless noted, calls follow the shape of the dose curve; as a rule, active = well fitted curve in either direction with a large enough effect (not every such curve was filed as active); inconclusive = small, poorly fitted or top-dose-only effect, or another doubt; inactive = flat fitted curve, though single readings scatter.

Experiments:
[1] = target: Lysosomal acid glucosylceramidase (Homo sapiens) (UniProt P04062); test: Glucocerebrosidase-p2 (AID 348; in the data active = potency below about 10 µM; also: potency is read from the fitted curve at half-maximal effect); conditions: purified GBA, blue fluorogenic substrate, 40 min
Sequence of Lysosomal acid glucosylceramidase (Homo sapiens) (P04062 whole entry, looked up): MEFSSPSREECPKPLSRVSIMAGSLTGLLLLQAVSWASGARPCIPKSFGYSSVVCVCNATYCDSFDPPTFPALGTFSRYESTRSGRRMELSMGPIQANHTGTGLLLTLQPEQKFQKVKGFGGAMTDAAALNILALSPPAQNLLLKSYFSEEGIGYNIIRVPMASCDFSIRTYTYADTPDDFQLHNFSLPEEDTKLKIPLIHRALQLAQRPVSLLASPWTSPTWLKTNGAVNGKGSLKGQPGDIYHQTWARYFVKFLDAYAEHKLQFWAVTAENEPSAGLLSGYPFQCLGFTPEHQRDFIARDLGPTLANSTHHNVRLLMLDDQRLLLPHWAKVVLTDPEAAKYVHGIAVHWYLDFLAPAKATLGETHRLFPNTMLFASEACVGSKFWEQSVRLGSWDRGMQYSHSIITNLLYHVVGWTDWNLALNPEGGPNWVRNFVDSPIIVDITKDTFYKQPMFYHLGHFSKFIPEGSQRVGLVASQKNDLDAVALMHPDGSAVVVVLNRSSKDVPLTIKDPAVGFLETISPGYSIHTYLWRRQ
How it was run: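 Normal human glucocerebrosidase (0.2 nM) with blue fluorogenic substrate (80 uM final) in citrate/phosphate pH 5.9 with 10mM sodium taurocholate, 0.01% tween-20; 40 min RT, NaOH/glycine stop; fluorescence Ex 365/Em 440; AC50 from a titration from 0.6 nM upwards.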

[2] = AP1 Signaling Pathway (AID 357); conditions: ME-180 AP-1-bla reporter, EGF-induced, beta-lactamase ratio, 5 h; at 7.69 µM (top of the series) unless noted; also: % is scaled to controls: 0 for no effect and ±100 for the full control effect
How it was run: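 Modulation of EGF-driven AP-1 transcription was assessed with a beta-lactamase reporter in ME-180 cells. Compound and EC50 EGF were co-incubated 5 hours at 37 °C before 2.5-hour CCF4 loading at room temperature and dual-emission reading.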

[3] = target: Cytochrome P450 1A2 (Homo sapiens) (UniProt P05177); test: p450-cyp1a2 (AID 410; calls by dose curve; also: potency is read from the fitted curve at half-maximal effect); conditions: recombinant CYP1A2, luciferin-ME demethylation, luminescence; series mostly up to 57 µM
Sequence of Cytochrome P450 1A2 (Homo sapiens) (P05177 whole entry, looked up): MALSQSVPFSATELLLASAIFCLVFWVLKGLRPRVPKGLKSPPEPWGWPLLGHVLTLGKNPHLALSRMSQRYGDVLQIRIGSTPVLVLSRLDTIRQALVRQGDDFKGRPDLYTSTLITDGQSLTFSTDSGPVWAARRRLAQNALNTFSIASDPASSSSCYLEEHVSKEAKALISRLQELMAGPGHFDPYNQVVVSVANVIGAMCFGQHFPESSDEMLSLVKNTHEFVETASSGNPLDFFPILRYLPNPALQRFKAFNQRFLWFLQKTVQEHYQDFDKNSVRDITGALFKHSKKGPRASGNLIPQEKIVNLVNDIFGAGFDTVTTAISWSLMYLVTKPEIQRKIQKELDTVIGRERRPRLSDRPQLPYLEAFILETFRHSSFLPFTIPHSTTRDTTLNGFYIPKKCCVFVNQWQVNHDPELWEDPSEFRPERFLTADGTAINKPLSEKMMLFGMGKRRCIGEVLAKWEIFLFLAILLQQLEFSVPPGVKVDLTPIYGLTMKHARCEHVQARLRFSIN
How it was run: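 20nM CYP1A2, 100uM Luciferin-ME (=Km), 100mM KPO4; cpd 10 min RT; +NADPH regen, 60 min RT; stop/detect 20 min; luminescence. Normalized to furafylline 57 uM = full inhibition.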

[4] = NFAT Signaling Pathway (AID 444); conditions: Jurkat NFAT-bla M1, carbachol, beta-lactamase ratio, 5 h; at 7.69 µM (top of the series) unless noted;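 also: carbachol stimulus at about its EC50 of 1 µM final; % is scaled to controls: 0 for no effect and ±100 for the full control effect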
How it was run: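 Jurkat cells carrying an NFAT-driven β-lactamase reporter and co-transfected muscarinic M1 receptor were treated with compound plus carbachol (1 uM final, an EC50 level) for 5 h at 37 °C. CCF4 loading followed for 1 h at RT; 460/530 nm ratio gave %activity.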

[5] = Stat Signaling Pathway (AID 446); conditions: ME-180 SIE beta-lactamase reporter, IL-6 stimulated, 5 h; at 7.69 µM (top of the series) unless noted;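 also: ME-180 cervical cancer cells given 40 pM IL-6 alongside compound; SIE-controlled beta-lactamase reporter measured as 460/530 nm FRET emission ratio; % is scaled to controls: 0 for no effect and ±100 for the full control effect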
How it was run: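 Emission at 460 and 530 nm (excitation 405 nm) reports SIE-controlled beta-lactamase in ME-180 cells. Cells received compound with 40 pM IL-6 for 5 hrs at 37 C; data scaled between 300 pM IL-6 and 125 nM JAK-inhibitor controls.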

[6] = target: Glucocorticoid receptor (Homo sapiens) (UniProt P04150); test: GR-GFP Redistribution (AID 450;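 active = compounds whose dose series gives a full or clear partial fitted curve of increased nuclear translocation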; also: potency is read from the fitted curve at half-maximal effect); conditions: U2OS GR-GFP nuclear translocation, laser cytometry, 2 h
Sequence of Glucocorticoid receptor (Homo sapiens) (P04150 whole entry, looked up, the tested form may be a part): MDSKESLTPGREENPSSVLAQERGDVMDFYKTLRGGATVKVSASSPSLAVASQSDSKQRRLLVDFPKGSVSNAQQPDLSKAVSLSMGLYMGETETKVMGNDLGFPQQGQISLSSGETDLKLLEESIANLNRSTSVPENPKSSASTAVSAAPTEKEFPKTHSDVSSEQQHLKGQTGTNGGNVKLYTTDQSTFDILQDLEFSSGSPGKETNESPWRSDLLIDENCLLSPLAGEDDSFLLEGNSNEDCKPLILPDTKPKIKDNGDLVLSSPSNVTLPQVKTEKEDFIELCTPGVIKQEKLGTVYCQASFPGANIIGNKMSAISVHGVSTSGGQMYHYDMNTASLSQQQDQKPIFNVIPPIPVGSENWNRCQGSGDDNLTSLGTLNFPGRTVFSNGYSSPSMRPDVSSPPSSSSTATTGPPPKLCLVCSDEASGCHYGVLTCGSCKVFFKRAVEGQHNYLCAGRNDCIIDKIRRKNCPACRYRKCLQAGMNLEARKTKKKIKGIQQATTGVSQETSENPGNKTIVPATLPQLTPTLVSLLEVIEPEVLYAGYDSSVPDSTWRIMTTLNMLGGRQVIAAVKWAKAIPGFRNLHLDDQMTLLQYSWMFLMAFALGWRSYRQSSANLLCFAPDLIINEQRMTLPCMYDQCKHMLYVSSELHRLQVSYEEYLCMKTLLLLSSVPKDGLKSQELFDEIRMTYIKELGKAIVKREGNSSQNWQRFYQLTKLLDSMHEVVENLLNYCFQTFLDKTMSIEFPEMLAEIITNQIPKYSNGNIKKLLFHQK

[7] = Confirmation and Secondary Assay for Modulators of Hemoglobin Beta Chain Splicing at IVS2 654 locus (AID 910; active = well fitted curve in the direction sought with a large enough effect; an effect the other way counts as inactive or inconclusive;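 also: per-well total GFP intensity by laser scanning cytometry after 2-day treatment; % of control where 0% means no effect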); conditions: HeLa EGFP-654 splicing reporter, GFP fluorescence, 48 h; series mostly up to 38.3 µM
How it was run: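 HeLa cells stably carrying EGFP interrupted by mutant beta-globin IVS2-654 intron (CMV-driven) were treated with compound for 2 days at 37C; corrected splicing was scored as total peak GFP intensity per well (488 nm excitation, 500-520 nm emission).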

[8] = qHTS Assay for Identification of Small Molecule Agonists for Hypoxia Response Element Signaling Pathway (AID 914; active = well fitted activation curve with a large enough effect in the signal ratio, with a control signal flat, not every such curve was filed as active; the % refers to the signal ratio; also: % of control where 0% means no effect); conditions: ME-180 (cervical carcinoma) HRE-bla reporter, beta-lactamase ratio, CoCl2, 17 h; activation: stronger effect = higher value
How it was run: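 AC50 values come from titration-series %Activity, taken as the 460/530nm ratio of CCF4 fluorescence (excitation 405nm). CellSensor HRE-bla ME-180 cells were treated 17 hours at 37 C with compound plus an EC50 level of CoCl2.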

[9] = Confirmation and Secondary Assay for Modulators of Hemoglobin Beta Chain Splicing at IVS2 705 locus (AID 930; active = well fitted curve in the direction sought with a large enough effect; an effect the other way counts as inactive or inconclusive;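 also: HeLa cells stably expressing the EGFP-705 splicing reporter; % of control where 0% means no effect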); conditions: HeLa EGFP-705 splicing reporter, GFP fluorescence, 48 h; series mostly up to 38.3 µM
How it was run: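 Restored EGFP fluorescence after 2-day compound exposure reports splicing correction in IVS2-705 EGFP reporter HeLa cells; positive control was 500 nM splice-blocking PNA oligo. Signal measured as well total peak GFP intensity (488 nm excitation).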

[10] = qHTS Assay for Lipid Storage Modulators (AID 1519; calls by dose curve); conditions: Drosophila S3 cells, BODIPY lipid droplet/cell ratio, laser cytometry, cells loaded with oleic acid; for activity change, negative = inhibition: at 57.5 µM (top of the series)
How it was run: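 Cells seeded at 5,000 per well were treated with compounds over a concentration series and loaded with oleic acid (400 uM, as added). Lipid droplet fluorescence (488 nm excitation, 500-530 nm channel) was read by laser-scanning cytometry and normalized to 20 uM Triacsin C.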

[11] = target: Ubiquitin carboxyl-terminal hydrolase 1 (Homo sapiens) (UniProt O94782); test: Inhibitors of USP1/UAF1: Pilot qHTS (AID 504865; active = well fitted curve in the direction sought with a large enough effect; an effect the other way counts as inactive or inconclusive;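 also: rhodamine fluorescence freed from ubiquitin-rhodamine substrate followed over time; top concentration of the series differs between compounds; % is scaled to controls: 0 for no effect and ±100 for the full control effect; nearly all actives have a fitted effect of over 35% in size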); conditions: purified USP1/UAF1, Ub-rhodamine cleavage fluorescence; series mostly up to 54.9 µM
Sequence of Ubiquitin carboxyl-terminal hydrolase 1 (Homo sapiens) (O94782 whole entry, looked up): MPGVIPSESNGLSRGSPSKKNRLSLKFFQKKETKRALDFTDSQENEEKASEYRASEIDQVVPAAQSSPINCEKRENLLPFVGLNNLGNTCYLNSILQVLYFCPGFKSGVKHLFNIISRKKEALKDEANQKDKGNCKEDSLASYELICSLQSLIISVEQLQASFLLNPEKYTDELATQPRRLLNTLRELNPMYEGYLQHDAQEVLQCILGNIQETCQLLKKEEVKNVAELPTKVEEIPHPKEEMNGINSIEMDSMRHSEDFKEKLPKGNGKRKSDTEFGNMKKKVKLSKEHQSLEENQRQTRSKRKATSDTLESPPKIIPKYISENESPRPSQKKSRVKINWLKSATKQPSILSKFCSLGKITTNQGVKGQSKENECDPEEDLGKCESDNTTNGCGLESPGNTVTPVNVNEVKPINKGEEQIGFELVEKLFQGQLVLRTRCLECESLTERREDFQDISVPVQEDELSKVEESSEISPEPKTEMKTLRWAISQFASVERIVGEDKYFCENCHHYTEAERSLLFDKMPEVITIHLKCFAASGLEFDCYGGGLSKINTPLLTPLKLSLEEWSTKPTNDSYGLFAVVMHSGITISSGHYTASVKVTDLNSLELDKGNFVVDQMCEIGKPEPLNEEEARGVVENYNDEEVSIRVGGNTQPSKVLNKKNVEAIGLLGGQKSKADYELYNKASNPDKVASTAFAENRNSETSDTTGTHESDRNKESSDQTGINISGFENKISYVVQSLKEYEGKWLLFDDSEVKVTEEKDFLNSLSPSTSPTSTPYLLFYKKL
How it was run: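 Enzyme-free wells gave the negative control, while test wells held 1nM USP1/UAF1 preincubated with compound for 15 min at room temperature. Ub-Rho at 150nM final started the reaction, and fluorescence at 480/540 nm was recorded kinetically.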

[12] = Primary qHTS for small molecule stabilizers of the endoplasmic reticulum resident proteome: Secreted ER Calcium Modulated Protein (SERCaMP) assay (AID 1508630; active = well fitted curve in the direction sought with a large enough effect; an effect the other way counts as inactive or inconclusive; also: % is scaled to controls: 0 for no effect and ±100 for the full control effect); conditions: SH-SY5Y GLuc-SERCaMP (Gaussia luciferase released on ER calcium loss) secretion, thapsigargin, luminescence; series mostly up to 38.4 µM
How it was run: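 The SH-SY5Y reporter protocol was run at 3 concentrations up to 38.3 uM (primary) or 11 concentrations (follow-up): 16 h compound, 100 nM thapsigargin for 4 h, then extracellular luciferase luminescence.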

[13] = target: Glucocorticoid receptor (Homo sapiens) (UniProt P04150); test: GR-EFC Redistribution (AID 451; calls by dose curve; also: potency is read from the fitted curve at half-maximal effect); conditions: CHO-K1 GR-EFC translocation, beta-gal luminescence, 2 h
How it was run: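 CHO-K1 cells stably expressing nuclear-localized β-gal enzyme acceptor and GR fused C-terminally to the enzyme donor fragment; ligand-driven nuclear translocation restores β-gal by complementation. Compounds titrated up to 46 uM final, 2 h at 37 °C; luminescence read.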

[14] = target: Mitogen-activated protein kinase 10 (Mus musculus) (UniProt Q61831); test: JNK3 AlphaScreen Assay (AID 530); conditions: JNK3 lysate, c-Jun phosphorylation; series mostly up to 57.1 µM
How it was run: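 Biotinylated GST-cJun(1-79) served as substrate for JNK3 in HepG2 lysates stimulated with IL-1beta and TNF-alpha. ATP was 10 uM final, pH 7.6. Ser73 phosphorylation was quantified by AlphaScreen (680 nm excitation).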

[15] = target: Cytochrome P450 2C19 (Homo sapiens) (UniProt P33261); test: qHTS Assay for Inhibitors and Substrates of Cytochrome P450 2C19 (AID 899; active = well fitted curve in the direction sought with a large enough effect; an effect the other way counts as inactive or inconclusive; also: % is scaled to controls: 0 for no effect and ±100 for the full control effect; nearly all actives have a fitted effect of over 60% in size); conditions: recombinant CYP2C19, luciferin-H EGE luminescence; series mostly up to 57.1 µM
Sequence of Cytochrome P450 2C19 (Homo sapiens) (P33261 whole entry, looked up): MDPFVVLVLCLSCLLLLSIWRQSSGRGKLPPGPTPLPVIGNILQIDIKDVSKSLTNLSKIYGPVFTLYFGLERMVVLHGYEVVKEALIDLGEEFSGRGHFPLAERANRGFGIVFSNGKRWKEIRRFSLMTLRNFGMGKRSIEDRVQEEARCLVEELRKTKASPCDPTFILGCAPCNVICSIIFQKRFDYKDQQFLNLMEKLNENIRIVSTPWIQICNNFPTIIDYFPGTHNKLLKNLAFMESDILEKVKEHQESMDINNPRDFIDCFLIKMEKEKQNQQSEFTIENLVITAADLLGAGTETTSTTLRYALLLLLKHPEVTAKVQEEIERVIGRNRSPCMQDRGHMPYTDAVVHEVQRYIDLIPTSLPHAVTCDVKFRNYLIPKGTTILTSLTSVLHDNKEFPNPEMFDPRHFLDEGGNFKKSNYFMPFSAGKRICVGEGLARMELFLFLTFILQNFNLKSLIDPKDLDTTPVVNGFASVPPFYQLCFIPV
How it was run: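 Human CYP2C19 (5nM) with Luciferin-H EGE at 10uM (its KM) in 50mM KPO4 was preincubated with compound for 10 min at 37C. NADPH regeneration started a 60 min 37C reaction. Luciferin was read by luminescence, normalized to 57uM ketoconazole.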

[16] = target: 3',5'-cyclic-AMP phosphodiesterase 4B (Homo sapiens) (UniProt Q07343); test: qHTS Assay for Inhibitors of PDE-IV (AID 607; active = well fitted activation curve with a large enough effect in the main read-out, with a control signal flat, not every such curve was filed as active; also: % of control where 0% means no effect); conditions: HEK293 ACTOne CNG channel cells, membrane potential fluorescence; series mostly up to 22.9 µM
Sequence of 3',5'-cyclic-AMP phosphodiesterase 4B (Homo sapiens) (Q07343 whole entry, looked up): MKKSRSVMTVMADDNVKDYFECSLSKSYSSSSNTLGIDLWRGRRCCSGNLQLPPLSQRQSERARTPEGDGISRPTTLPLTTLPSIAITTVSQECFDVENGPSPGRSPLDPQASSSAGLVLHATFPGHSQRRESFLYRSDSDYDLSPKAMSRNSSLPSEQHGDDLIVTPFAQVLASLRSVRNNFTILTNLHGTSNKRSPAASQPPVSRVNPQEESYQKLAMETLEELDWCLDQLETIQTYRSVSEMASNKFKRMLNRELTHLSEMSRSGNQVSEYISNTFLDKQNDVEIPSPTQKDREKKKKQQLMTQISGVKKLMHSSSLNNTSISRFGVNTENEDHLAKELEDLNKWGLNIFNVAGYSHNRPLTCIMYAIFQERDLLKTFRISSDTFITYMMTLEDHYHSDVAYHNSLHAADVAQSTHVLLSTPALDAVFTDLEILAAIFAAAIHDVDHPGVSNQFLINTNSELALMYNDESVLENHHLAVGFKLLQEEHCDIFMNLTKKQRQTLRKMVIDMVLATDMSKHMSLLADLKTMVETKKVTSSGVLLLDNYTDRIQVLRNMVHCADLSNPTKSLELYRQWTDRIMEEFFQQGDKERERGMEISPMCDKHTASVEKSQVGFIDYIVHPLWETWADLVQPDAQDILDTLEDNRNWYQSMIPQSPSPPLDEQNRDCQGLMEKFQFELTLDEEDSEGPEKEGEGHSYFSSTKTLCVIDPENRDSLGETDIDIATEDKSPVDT
How it was run: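 The readout is membrane depolarisation from a cAMP-sensing CNG channel, detected with a potential dye at ex 535/em 590. Cells were HEK293-derived (endogenous PDE-IV) at 1000 cells/well, titrated up to 22.9 uM final.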

[17] = target: Cytochrome P450 3A4 (Homo sapiens) (UniProt P08684); test: qHTS Assay for Activators of Cytochrome P450 3A4 (AID 885; active = well fitted curve in the direction sought with a large enough effect; an effect the other way counts as inactive or inconclusive; also: nearly all actives have a fitted effect of over 65% in size); conditions: recombinant CYP3A4, Luciferin-PPXE luminescence, 60 min; series mostly up to 57.1 µM
Sequence of Cytochrome P450 3A4 (Homo sapiens) (P08684 whole entry, looked up): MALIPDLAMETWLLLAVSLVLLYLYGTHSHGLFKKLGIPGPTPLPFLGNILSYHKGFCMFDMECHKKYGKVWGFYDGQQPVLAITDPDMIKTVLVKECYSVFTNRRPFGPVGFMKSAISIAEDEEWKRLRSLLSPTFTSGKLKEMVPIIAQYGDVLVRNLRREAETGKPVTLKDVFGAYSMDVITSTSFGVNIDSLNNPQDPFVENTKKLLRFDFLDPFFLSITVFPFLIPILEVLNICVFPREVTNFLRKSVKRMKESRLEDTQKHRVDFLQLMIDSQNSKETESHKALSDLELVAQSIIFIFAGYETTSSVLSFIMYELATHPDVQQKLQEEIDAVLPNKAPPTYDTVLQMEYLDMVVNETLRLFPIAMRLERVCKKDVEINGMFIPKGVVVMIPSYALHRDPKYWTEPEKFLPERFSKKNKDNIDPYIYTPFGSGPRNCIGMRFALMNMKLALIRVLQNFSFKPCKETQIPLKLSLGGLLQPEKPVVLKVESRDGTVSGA
How it was run: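 Activators are scored by enhanced luminescence from CYP3A4 conversion of luciferin-PPXE (25uM, equal to KM) to luciferin, after 60 min at RT with an NADPH-regenerating system.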

[18] = measured here: cell count channel max response
[19] = measured here: lipid channel max response

SMILES | Potency [1] | activity change, negative = inhibition [2] | Potency [3] | activity change, negative = inhibition [4] | activity, negative = inhibition [5] | Potency [6] | outcome [7] | activation [8] | outcome [9] | activity change, negative = inhibition [10] | max response [10, 18] [%] | max response [10, 19] [%] | Potency [11] | Potency [12] | Potency [13] | outcome [14] | Potency [15] | Potency [16] | Potency [17]
Cc1noc(C)c1-c1cc(N(C)C)ncn1 | > 11.4 µM (inactive) | 10% (inactive) | 3.16 µM (active) | 9.29% (inactive) | 16% (inactive) | > 46 µM (inactive) | inactive | 0.655% (inactive) | inactive | 8.35% (inactive) | 3.97 | 11.9 | inactive | inactive | – | – | – | – | –
N#CCCn1c(=O)cnc2cnc(N3CCOCC3)nc21 | > 11.4 µM (inactive) | -13.7% (inactive) | 10 µM (active) | -0.169% (inactive) | 19.5% (inactive) | > 9.22 µM (inactive) | – | – | – | 6.47% (inactive) | 18.1 | 23.1 | – | inactive | > 46 µM (inactive) | inactive | inactive | – | –
Cc1nc2cnc(Nc3ccccc3)nc2n(C)c1=O | > 11.4 µM (inactive) | -16.6% (inactive) | 1.26 µM (active) | -8.95% (inactive) | -15.2% (inactive) | > 9.22 µM (inactive) | – | – | – | -9.81% (inactive) | 9.14 | 2.52 | – | inactive | > 46 µM (inactive) | inactive | – | inactive | inactive
COc1ncc2ncc(=O)n(Cc3cccs3)c2n1 | > 11.4 µM (inactive) | 1.19% (inactive) | 10 µM (active) | -2.85% (inactive) | -3.48% (inactive) | > 9.22 µM (inactive) | – | – | – | 4.1% (inactive) | 9.65 | 19.6 | – | inactive | > 46 µM (inactive) | inactive | – | – | inactive
COC(=O)N1CCC[C@@]2(CCN(c3ccccn3)C2)C1 | > 11.4 µM (inactive) | -6.02% (inactive) | 15.8 µM (active) | -1.97% (inactive) | 7.71% (inactive) | – | – | – | – | 5.17% (inactive) | 2.62 | 11 | – | inactive | > 46 µM (inactive) | inactive | – | – | –
CNc1ccnc(-c2ccccc2C(F)(F)F)n1 | > 11.4 µM (inactive) | 1.92% (inactive) | 12.6 µM (active) | 5.43% (inactive) | -22.6% (inactive) | > 46 µM (inactive) | inactive | – | inactive | 4.06% (inactive) | 2.06 | 6.45 | inactive | inactive | – | inactive | – | inactive | inactive
